The term inhibition denotes the share of the control response that was lost under treatment.

For 93 compounds, inhibition and outcome results are on record in PubChem BioAssay AID588727 (Southern Research Specialized Biocontainment Screening …, 2011).

About 450 (0.13%) of roughly 350,000 compounds were called active. No rule for the calls is given here. A selection follows. Entries with a potency or affinity are not part of this list.

This assay can be described thus: inhibitors of VEEV TC-83 cytopathic effect, confirmation, Vero cells (AID 588727). The settings on record: VEEV TC-83 cytopathic effect inhibition, at 20 µM.
[1] abbreviates: stronger effect = higher value unless noted.

Consider `c1ccc(Oc2nc(NCc3ccco3)nc(NCc3ccco3)n2)cc1`, for which the inhibition under setting [1] was 4.2% (inactive).
Still for that read-out and setting: next, `Cc1ccc(S(=O)(=O)Nc2cccc3cccnc23)cc1`: 5.25% (inactive); `Cc1ccc(NS(=O)(=O)c2cccc3cccnc23)c(Cl)c1`: 1.97% (inactive); `O=S1(=O)N=C2CCCCCN2C(c2ccc(Cl)cc2)N1` (configuration not stated): 0.81% (inactive).
Still for that read-out and setting: as for `CCCCN1C(Nc2ccccc2)=NC[C@@H]1C`, the figure is 0.29% (inactive); as for `COc1ccc(C(C(=O)NC2CCCC2)N(C(=O)c2ccco2)c2ccc(OC)c(OC)c2)cc1` (configuration not stated), 0.66% (inactive).
Same read-out and setting: as for `CC(C)NC(=O)N(C)C[C@@H]1Oc2c(NS(=O)(=O)c3ccccc3)cccc2C(=O)N([C@@H](C)CO)C[C@@H]1C`, the figure is 0.31% (inactive).
Consider `COc1ccc(/C=C/c2nc3ccccc3c(=O)o2)cc1`, for which, under setting [1], the inhibition is 3.84% (inactive).
On to `O=c1nc(/C=C/c2ccc(O)c(O)c2)oc2ccccc12`, for which the inhibition under setting [1] is 1.28% (inactive).
For the compound `O=C1NC(=O)c2cc(NC(=O)c3cccc4ccccc34)ccc21`, under setting [1], the inhibition is 2.09% (inactive).
Same read-out and setting: as for `C[C@]1(O)CCC2C3CC[C@@H]4CC(=O)CC[C@]4(C)C3CC[C@@]21C` (some centres not stated), the entry is “inactive”; as for `CC12CCC(=O)CC1CCC1C2CCC2(C)C1CCC2(O)C(=O)CO` (configuration not stated), 10.6% (inactive); as for `Cn1cc(CN2CCC(O)CC2)c(-c2ccc(Oc3ccccc3)cc2)n1`, 1.33% (inactive).
On to `Cn1cc(CN2CCC(CO)CC2)c(-c2ccc(Oc3ccccc3)cc2)n1`, for which the inhibition under setting [1] was 0.54% (inactive).
For `COc1cccc(CN2CC(C(=O)NCCCn3ccnc3C)CCC2=O)c1` (configuration not stated), under setting [1], the inhibition was 0.67% (inactive).
Same read-out and setting: next, `CC(C)c1nnc(SCC(=O)N2CCc3ccccc32)n1N`: “inactive”; `C/C(=N\NC(=O)c1c(C)nc2ccccn12)c1cccc([N+](=O)[O-])c1`: 0.31% (inactive); `COc1ccc(/C=C/C(=O)c2c(C)nc3ccccn23)cc1`: 5.86% (inactive).
The same measure, in the same setting: next, `Cc1ccc(S(=O)(=O)NNC(=O)c2sc(NS(=O)(=O)c3ccccc3)nc2C)cc1`: 2.55% (inactive).
In the case of `CC(=O)c1cccc(NC(=O)CSc2nc3ccccc3c(=O)n2CCCN2CCOCC2)c1`, under setting [1], the inhibition was 8.56% (inactive).
Regarding `COc1ccc(CNC(=O)C(C)Sc2nc3ccccc3c(=O)n2CCCN2CCOCC2)cc1` (configuration not stated), the inhibition under setting [1] is 0.34% (inactive).
On the same count and under the same terms, next, `Cc1ccc2nnnc(-c3ccccc3)c2c1`: 0.17% (inactive); `c1ccc(-c2nnnc3ccccc23)cc1`: 0.46% (inactive); `COC(c1ccccc1)c1nc2ccccc2[nH]c1=O` (configuration not stated): 0.57% (inactive).
Turning to `O=C(CCCSc1nc2ccccc2[nH]1)Nc1ccccc1`, the inhibition entry under setting [1] is “inactive”.
On to `COc1cc(NC(=S)NC(=O)c2cc(C)cc(C)c2)ccc1NC(=O)c1cccs1`, for which, under setting [1], the inhibition was 8.93% (inactive).
Same read-out and setting: as for `COc1cc(NC(=S)NC(=O)c2c(OC)cccc2OC)ccc1NC(=O)c1cccs1`, the figure is 3.81% (inactive); as for `Cc1ccc(Cl)cc1Nc1nc(N2CCOCC2)nc(N2CCOCC2)n1`, “inactive”; as for `Cc1ccc(C(=O)CC(=O)c2cccc(F)c2)c(O)c1`, 1.73% (inactive).
As to `O=C(CC(=O)c1ccccc1O)c1cccc(F)c1`, the inhibition under setting [1] was 2.48% (inactive).
Same read-out and setting: as for `CC(C)(C)c1ccc(C(=O)CC(=O)c2cc(Cl)ccc2O)cc1`, the figure is 1.44% (inactive); as for `Cc1ccc(O)c(C(=O)CC(=O)c2ccc(C(C)(C)C)cc2)c1`, 2.3% (inactive).
With `CCN(CC)C(=O)Cn1cc(S(=O)(=O)CC(=O)N2CCOCC2)c2ccccc21`, the inhibition under setting [1] is 1.34% (inactive).
As to `CCc1cccc(CC)c1-n1c(SCc2cc(=O)n3ccsc3n2)nnc1-c1cccnc1`, the inhibition entry under setting [1] is “inactive”.
On the same count and under the same terms, next, `CN(C(=O)COC(=O)/C=C/c1ccc(S(=O)(=O)N2CCc3ccccc32)cc1)C1CCS(=O)(=O)C1` (configuration not stated): 0.84% (inactive).
Turning to `CC(CCc1ccccc1)OS(N)(=O)=O` (configuration not stated), under setting [1], the inhibition was 0.425% [measured here: 10K pilot screen inhibition, stronger effect = higher value] and the call was inactive.
As to `Cc1n[nH]c(C)c1CCNCc1ccc(OCC(O)CN2CCCCC2)cc1` (configuration not stated), the inhibition under setting [1] is 0.96% (inactive).
Same read-out and setting: as for `OC(COc1ccc(CNCCc2ccccc2F)cc1)CN1CCCCC1` (configuration not stated), the figure is 4.19% (inactive); as for `N/C(=N\OCc1ccc([N+](=O)[O-])cc1)c1ccccn1`, 0.33% (inactive).
With `CC(=O)Nc1ccccc1C(=O)OCC(=O)c1ccccc1Cl`, under setting [1], the inhibition was 0.205% [measured here: 10K pilot screen inhibition, stronger effect = higher value] and the compound was called inactive.
As to `CNC(=S)NCc1ccc2[nH]c3c(c2c1)CCCC3`, the inhibition under setting [1] is 0.13% (inactive).
The same measure, in the same setting: next, `CC(C)CC(=O)NCc1ccc2[nH]c3c(c2c1)CCCC3`: 1.23% (inactive); `CC(C)C[C@H]1CNC(=S)N1CC1CCN(CCCCc2ccccc2)CC1`: “inactive”; `COc1cccc(N2C(=O)C3CCCN3C2c2cccs2)c1` (configuration not stated): 1.22% (inactive).
For the compound `O=C1C2CCCN2C(c2cccs2)N1c1ccc(F)cc1` (configuration not stated), the inhibition entry under setting [1] is “inactive”.
On the same count and under the same terms, as for `CC(=O)Nc1ccc(S(=O)(=O)N(C)c2ccc(OCC(=O)Nc3ccccc3C(C)=O)cc2)cc1`, the figure is 11% (inactive); as for `CN(c1ccc(OCC(=O)Nc2cc(Cl)ccc2C(=O)O)cc1)S(=O)(=O)c1ccc(F)cc1`, 1.87% (inactive).
The same measure, in the same setting: next, `CC(C)CN(C(=O)COc1ccc(C(C)(C)C)cc1)C1CCS(=O)(=O)C1` (configuration not stated): 12.2% (inactive); `CN(C)N=Nc1nc2c(c(=O)n(C)c(=O)n2C)n1C`: “inactive”.
For `CN(C)N=Nc1nc2c([nH]1)c(=O)n(C)c(=O)n2C`, the inhibition under setting [1] is 1.78% (inactive).
On the same count and under the same terms, as for `CN(C(=O)c1cccc(NC(=O)Cc2ccc(NC(=O)C3CCN(C(=O)C4CC4)CC3)cc2)c1)C1CCCCC1`, the figure is 0.89% (inactive).
In the case of `O=C(CSc1nccn1-c1ccc(Cl)cc1)NCc1ccc2c(c1)OCO2`, under setting [1], the inhibition was 3.2% (inactive).
Take `O=C(Cc1c(Cl)cccc1Cl)OCc1ccccn1`: the inhibition under setting [1] was 1.24% (inactive).
For `CCOC(=O)Cc1nnc(Nc2cccc(O)c2)c2ccccc12`, under setting [1], the inhibition was 4.42% (inactive).
With `O=C(CN(CC1CCCO1)C(=O)CNS(=O)(=O)c1ccc(Cl)cc1)NCc1ccc(F)cc1` (configuration not stated), the inhibition under setting [1] is 3.94% (inactive).
Same read-out and setting: next, `COc1cc2nc(N3CCN(c4cc(C)ccc4C)CC3)nc(N)c2cc1OC`: “inactive”; `COc1cc2nc(N3CCN(C(=O)c4ccco4)CC3)nc(N)c2cc1OC`: 23.2% (inactive); `COC(=O)C1CCN(C(=O)COC(=O)CC(NC(N)=O)c2ccc(Cl)cc2)CC1` (configuration not stated): 1.27% (inactive).
On the same count and under the same terms, next, `CSc1nnc2c(n1)OC(c1ccc(C(=O)O)cc1)N(C(C)=O)c1ccccc1-2` (configuration not stated): 0.04% (inactive); `COc1ccc(NC(=O)c2ccco2)c([N+](=O)[O-])c1`: “inactive”.
Regarding `O=c1c2c([nH]c3ccccc13)CCCC2`, the inhibition under setting [1] is 0.1% (inactive).
In the case of `O=c1c2c([nH]c3ccccc13)CCCCC2`, under setting [1], the inhibition was 2.45% (inactive).
Regarding `Fc1ccc(NC(=S)NCc2ccc3c(c2)OCO3)cc1`, the inhibition under setting [1] was 1.24% (inactive).
Still for that read-out and setting: next, `COc1ccc(CCNC(=O)Cn2c(=O)oc3cc(Cl)ccc32)cc1OC`: 1.85% (inactive); `N#C/C(=C\c1ccccc1[N+](=O)[O-])C(=O)NC1CCCCC1`: 6.23% (inactive).
Take `CC1CCCCC1NC(=O)/C(C#N)=C/c1ccccc1F` (configuration not stated): the inhibition under setting [1] is 10.5% (inactive).
The same measure, in the same setting: as for `COCCNC(=O)/C(C#N)=C/C=C/c1ccccc1[N+](=O)[O-]`, the figure is 55.2% (inactive).
For `O=C(/C=C/c1ccccc1[N+](=O)[O-])NC1CCCC1`, under setting [1], the inhibition result was “inactive”.
On to `Cc1ccc(-c2nn(-c3ccccc3)cc2/C=N/n2c(-c3ccncc3)n[nH]c2=S)cc1`, for which, under setting [1], the inhibition is 0.07% (inactive).
The same measure, in the same setting: as for `COc1cc(C(=O)NNC(=O)CCOc2ccccc2)cc(OC)c1OC`, the entry is “inactive”; as for `O=C(COc1ccc(-c2ccccc2)cc1)NNC(=O)NC1CCCCC1`, 0.67% (inactive); as for `N#Cc1c(NC(=O)c2ccc(Cn3cc(Br)cn3)o2)sc2c1CCCCCC2`, “inactive”.
Still for that read-out and setting: as for `COCC1CCCCN1C(=O)c1cccc(OC2CCN(C(=O)C3CC3)CC2)c1` (configuration not stated), the entry is “inactive”; as for `COc1ccc(C(=O)NCc2ccc(F)cc2)cc1S(=O)(=O)N1CCCC1`, 10.6% (inactive).
On to `Cc1cc(OC(=O)c2cc(Cl)nc3ccccc23)ccc1Cl`, for which the inhibition under setting [1] is 2.81% (inactive).
As to `CSCCC(NS(=O)(=O)c1ccc2[nH]c(=O)c(=O)[nH]c2c1)C(=O)O` (configuration not stated), the inhibition entry under setting [1] is “inactive”.
Turning to `CCNC(=O)C1CCCc2c1[nH]c1ccc(Cl)cc21` (configuration not stated), the inhibition runs as follows: (stronger effect = higher value) 0.89% (inactive); (measured here: 10K pilot screen inhibition, stronger effect = higher value) 1.04%.
Turning to `CCOC(=O)C1CCCc2c1[nH]c1ccc(Cl)cc21` (configuration not stated), under setting [1], the inhibition was 0.82% (inactive).
`COc1ccc(-c2nn(-c3ccccc3)cc2/C=C/C(=O)N2CCOCC2)cc1OC`: the inhibition under setting [1] is 7.65% (inactive).
On to `Cc1cc(C)cc(N(C(=O)c2ccc(Br)o2)C2C=CS(=O)(=O)C2)c1` (configuration not stated), for which the inhibition result under setting [1] was “inactive”.
Turning to `O=[N+]([O-])c1cccc(/C=N/Nc2nc(NCc3ccccc3)nc(N3CCOCC3)n2)c1`, the inhibition under setting [1] was 2.74% (inactive).
Same read-out and setting: as for `O=[N+]([O-])c1ccc(/C=N/Nc2nc(NCc3ccccc3)nc(N3CCOCC3)n2)cc1`, the figure is 3.18% (inactive); as for `COc1ccc2c(c1)OC[C@H]1[C@H]2N2C(=O)c3cc(Br)ccc3NC(=O)[C@@]2(C)[C@H]1c1ccccc1`, 1.07% (inactive).
For the compound `O=c1[nH]ncc(N2CCCC2)c1Cl`, under setting [1], the inhibition entry was “inactive”.
On the same count and under the same terms, next, `CC(=O)c1cc(C)ccc1OC(=O)c1ccco1`: “inactive”; `CC(NC(=O)c1cccc(S(=O)(=O)N2CCN(Cc3ccccc3)CC2)c1)c1ccc(Br)cc1` (configuration not stated): 2.86% (inactive); `O=C(CCCN1C(=O)/C(=C/c2ccco2)SC1=S)Nc1cccc(C(=O)O)c1`: 11.7% (inactive).
`COc1ccc(NC(=O)CCCN2C(=O)/C(=C\c3ccco3)SC2=S)cc1`: the inhibition under setting [1] was 13.5% (inactive).
For the compound `O=C(CC(C(=O)c1ccccc1)c1ccccc1)c1ccccc1` (configuration not stated), under setting [1], the inhibition was 12.6% (inactive).
The same measure, in the same setting: next, `O=C(CC(CC(=O)c1ccccc1)c1ccccc1)c1ccccc1`: 1.3% (inactive).
The same measure, in the same setting: next, `CC(=O)N/C(=C/c1ccc(OS(=O)(=O)c2ccc(C)cc2)cc1)C(=O)NCCCO`: “inactive”.
Regarding `NC(=O)N1c2ccccc2C=Cc2ccccc21`, under setting [1], the inhibition is 0.99% (inactive) and the outcome was inactive.
On to `CNC(=O)N1c2ccccc2C=Cc2ccccc21`, for which the inhibition under setting [1] was 1.28% (inactive).
